Compound activity from PubChem.
A selection: hits, their analogues and other compounds. The true share with any hit is near 22%.
Pf growth 48h: P. falciparum growth inhibition at 48 hours (one generation) | 310,000 compounds, 5.9% hits | P. falciparum luciferase growth in erythrocytes, 48 h | Potency, µM (series often up to 28.7 µM), inactives show top-dose activity change, negative = inhibition, usual class: inhibitors | AID 504832; also: potency is read from the fitted curve at half-maximal effect; % is scaled to controls: 0 for no effect and ±100 for the full control effect
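Parasite viability was followed by luminescence of a genomically integrated firefly luciferase. Cultures held 0.1% parasitemia at 2% hematocrit (final), incubated under 5% CO2 at 37 C.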
CHX counter: counter-screen for Shiga toxin inhibitors: cycloheximide protein synthesis inhibition. cell reporter, cycloheximide protein synthesis inhibition counterscreen. max response, %. 300,000 compounds, 12% hits. AID 2314; in the data active = max response mostly above about 13%, no sharp cut-off; inactive = mostly below about 14%; also: read at 38.3 µM for the half of the compounds with a filed dose; 0% is about no effect
Shiga toxin inh: inhibitors of Shiga toxin in Vero cells; Vero cells, Shiga toxin protein synthesis inhibition reporter; inhibition, % at 38.7 µM; 290,000 compounds, 9.2% hits; AID 2315; in the data active = inhibition mostly above about 28%, no sharp cut-off; inactive = mostly below about 43%; also: 0% is about no effect
Pf growth 96h: inhibits malaria parasite growth, 96 h; P. falciparum luciferase reporter growth, 96 h; Potency, µM (series often up to 28.7 µM), for inactives: at the highest dose activity change, negative = inhibition, hits mostly inhibitors; 320,000 compounds, 6.9% hits; also: potency is read from the fitted curve at half-maximal effect; % is scaled to controls: 0 for no effect and ±100 for the full control effect
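Plates of compound plus infected erythrocytes (2% hematocrit, 0.05% parasitemia final) incubate 96 hours, 37 C, 5% CO2. Detection reagent added; reduced luminescence from the parasites' luciferase reporter flags inhibition.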
LmPK inhibitor: blocks Leishmania mexicana pyruvate kinase activity; Q27686; purified LmPK, Kinase-Glo ATP luminescence, 1 h; Potency, µM (titrated, usually from 57.5 µM), for inactives: at the highest dose activity change, negative = inhibition, usual class: inhibitors; 290,000 compounds, 0.37% hits; AID 1721; also: potency is read from the fitted curve at half-maximal effect; % is scaled to controls: 0 for no effect and ±100 for the full control effect
Target sequence (Q27686 whole entry, looked up): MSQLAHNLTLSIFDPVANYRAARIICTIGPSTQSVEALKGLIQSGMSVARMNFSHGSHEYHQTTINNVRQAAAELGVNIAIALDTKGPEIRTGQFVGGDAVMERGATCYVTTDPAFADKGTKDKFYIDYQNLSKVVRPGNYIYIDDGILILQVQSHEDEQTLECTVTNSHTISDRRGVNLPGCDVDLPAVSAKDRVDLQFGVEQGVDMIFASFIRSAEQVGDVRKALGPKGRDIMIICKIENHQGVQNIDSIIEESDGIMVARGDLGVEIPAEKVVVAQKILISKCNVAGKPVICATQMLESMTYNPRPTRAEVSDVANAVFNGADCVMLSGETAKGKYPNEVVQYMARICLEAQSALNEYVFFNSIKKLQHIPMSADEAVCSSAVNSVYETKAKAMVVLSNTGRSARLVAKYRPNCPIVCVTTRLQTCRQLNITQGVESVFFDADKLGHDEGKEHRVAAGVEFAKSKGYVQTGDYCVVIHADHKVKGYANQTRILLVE
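In 50 mM imidazole pH 7.2 with 7 mM MgCl2, LmPK (0.1 nM) turned over PEP (0.5 mM) and ADP (0.1 mM) for 1 h at room temperature. Luciferase read-out of ATP.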
Active calls of the source: *; i = inactive; ? = inconclusive; / = not tested or not shown; + = active, no number; [ ] = remark or other dose. Unless noted, calls follow the shape of the dose curve; as a rule, active = well fitted inhibition curve with a large enough effect; inconclusive = small, poorly fitted or top-dose-only effect, or another doubt; inactive = no such curve, though single readings can be large or run the other way.

SMILES	Pf growth 48h	CHX counter	Shiga toxin inh	Pf growth 96h	LmPK inhibitor
COc1ccc(NC(=O)c2csc3c2CCCCC3)c(OC)c1	-19%	16*	44	-11%	-3%
O=C(Nc1nc2ccccc2n1CCOc1ccc(Cl)cc1)c1ccco1	/	20*	49	?	17%
CCCC1=Nc2cc(C(=O)N3CCC(C(N)=O)CC3)ccc2Sc2ccccc21	?	-4	17	?	2%
CCOc1ccccc1-n1c(SCC(=O)Nc2ccccc2C(=O)O)nc2ccccc2c1=O	?	36*	35*	72%	-4%
Cc1cccc(OCC(=O)NNC(=O)CCc2ccccc2)c1	17%	-1	-2	2%	4%
O=C(COc1ncnc2ccccc12)Nc1cc([N+](=O)[O-])ccc1F	3%	5	-12	5.2µM*	-1%
CC(NC(=O)c1ccc(S(=O)(=O)NCc2ccco2)cc1)c1ccc(F)cc1 (stereo not given)	-21%	/	/	?	/
CCOC(=O)N/N=C(\C)c1ccc(OC(F)F)cc1OC(F)F	0%	0	-5	-9%	-8%
O=C(Nc1ccc(F)c(Cl)c1)c1ccc2c(c1)OCO2	178%	51*	105*	?	-17%
Cc1nc2cc(NCc3ccccc3O)ccc2n1Cc1ccccc1	?	69*	92*	?	-1%
Cn1c(C(=O)NC2CCCCC2)cc2c(=O)n(C)c3ccccc3c21	/	-6	-16	10µM*	14%
O=C(CN1CCN(c2ccccn2)CC1)N1CC(O)CO1 (stereo not given)	10%	14	15	24%	-1%
CC1CN(C(=O)c2cc(S(=O)(=O)N3CCCC3)c(Cl)cc2Cl)CC(C)O1 (stereo not given)	?	-1	23	-1%	2%
CC(C)c1ccc(NC(=O)COC(=O)C2CCCCC2)cc1	157%	/	/	46%	/
CC(=N)C1=C(O)CC(c2ccccc2)CC1=O (stereo not given)	20%	-1	-11	8%	-1%
COCCn1c(C)cc(C(=O)Cn2nc(C(=O)O)c3ccccc3c2=O)c1C	115%	17	20	22%	0%
C/C(=N\Nc1nc2ccccc2[nH]1)c1ccc2c(c1)OCCO2	3.7µM*	36*	53*	?	4%
O=c1[nH]n(Cc2ccccc2)c2ccccc12	3%	-4	9	?	-1%
COc1ccc(N/N=C/c2c(O)n(-c3ccc(C)c(C)c3)c(=O)[nH]c2=O)cc1	5%	-2	16	-13%	-1%
CC(C)C1C(C#N)=C(N)Oc2n[nH]c(-c3ccccc3)c21 (stereo not given)	-21%	-3	45	-15%	0%
Cc1c(NC(=S)NC(NC(=O)C(C)(C)C)C(Cl)(Cl)Cl)c(=O)n(-c2ccccc2)n1C (stereo not given)	-10%	-1	1	?	0%
CC1CC(C)CN(S(=O)(=O)c2ccc(NC(=O)[C@@H]3CCCN3C(=O)c3cccs3)cc2)C1 (stereo not given in full)	12µM*	/	/	?	/
Cc1ccc(C2(C)NC(=O)N(CC(=O)NC(=O)NC(C)C)C2=O)cc1 (stereo not given)	-19%	-2	-5	-18%	-4%
CC(C)=C1C2CCC1C1C(=O)N(NC(=O)COc3ccc(C(C)(C)C)cc3)C(=O)C21 (stereo not given)	-24%	-1	-7	/	1%
CC(C)(C)NS(=O)(=O)c1ccc(C(=O)Nc2ccc3c(c2)OCO3)cc1	8%	21*	77*	14%	7%
SMILES	Pf growth 48h	CHX counter	Shiga toxin inh	Pf growth 96h	LmPK inhibitor
c1ccc(CCNc2ncnc3c2cnn3-c2ccccc2)cc1	169%	44*	66*	36%	-3%
COc1ccccc1NC(=S)NC(=O)/C=C/c1ccco1	3%	7	9	40%	5%
Cc1cc(Br)ccc1OCC(=O)NNC(=O)c1cnccn1	?	1	12	12µM*	4%
O=C(NCCCNC(=O)c1cnccn1)c1ccc(Cl)cc1	-7%	1	-1	8%	8%
O=C1c2ccccc2CCCC12N=NCC2c1cccc2ccccc12 (stereo not given)	2.6µM*	-4	7	1.9µM*	-4%
CC(C)CN=c1cc(-c2ccccc2)oc2ccc(Cl)cc12	?	35*	70	-26%	0%
